# Measured values taken from the supplement of paper PMC12636033.
# ± gives the standard deviation of the averaged measurements. Over roughly 33,000 sequences, “E-score (rank enrichment, -0.5 to 0.5)” has its median near -0.0068; the highest 2% begin near 0.24. The full list was thinned out, with the highest values kept by preference.
# Test system: muMax20 (Max(13-93) K31hArg/K57hArg, M65Nle)
# Test: PBM 8-mer E-score (E-score (rank enrichment, -0.5 to 0.5)); higher = stronger preferential binding
# Experimental: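 Protein binding microarray (universal PBM chip covering all 10-mers in fixed probe flanks) with chemically synthesized human Max(13-93) bHLH-LZ analogs (not full-length Max) bearing noncanonical residues (hArg, Tha, Aib, Nle at 65) and aromatic Cys staples. Read-out per 8-mer (and its reverse complement): E-score (rank-based enrichment, -0.5 to 0.5) and Z-score of median probe intensity.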
row,Sequence,PBM 8-mer E-score
1,ACCGATCC,-0.277 ± 0.0028
2,GGAGGGCA,0.044 ± 0.11
3,TAACGTGA,0.101 ± 0.052
4,GTCGAGGA,-0.115 ± 0.0082
5,ATTGAGAC,-0.0808 ± 0.13
6,AGGGTGCG,-0.107 ± 0.027
7,GCTTGACC,-0.013 ± 0.069
8,ATGATATG,0.21 ± 0.12
9,ACTGTCTA,0.0515 ± 0.052
10,AGGCACAA,0.00764 ± 0.053
11,GAACGTGA,-0.00796 ± 0.078
12,AGATGTTG,-0.125 ± 0.12
13,CGTAAATA,0.0359 ± 0.08
14,GATCTTGA,0.101 ± 0.013
15,GGGCTAAC,-0.0713 ± 0.048
16,GGAAAGGA,-0.246 ± 0.099
17,ATAATACA,0.281 ± 0.027
18,CTCGGGTC,-0.292 ± 0.04
19,AGGTTTAG,-0.0204 ± 0.08
20,ATCCTTGG,-0.0154 ± 0.11
21,CCACGCGA,0.0738 ± 0.016
22,AACGTGAA,0.0196 ± 0.026
23,CTTTCAAA,0.267 ± 0.044
24,ATTACAGG,0.236 ± 0.066
25,CTCAAATA,0.0362 ± 0.0096

row,Sequence,PBM 8-mer E-score
1,ATCAATTC,0.172 ± 0.013
2,ATTCTTTC,0.176 ± 0.02
3,CGAGCACC,-0.226 ± 0.0053
4,AATTAGTA,0.28 ± 0.034
5,CGCGAACC,-0.2495 ± 0.00081
6,ATTGACCG,0.0179 ± 0.099
7,AGTTATAC,0.143 ± 0.075
8,TCACTACA,0.0656 ± 0.0014
9,CAGGCGCC,-0.0488 ± 0.0079
10,AATTAGCA,0.159 ± 0.046
11,CGGTCTCA,-0.242 ± 0.2
12,ATAACTAT,0.241 ± 0.0068
13,CCTCCACG,-0.0554 ± 0.048
14,ATGTAGAA,0.264 ± 0.0091
15,AATGCATA,0.171 ± 0.09
16,TCCATTAA,-2.5e-05 ± 0.096
17,ACCGGAGC,-0.286 ± 0.0054
18,ACACGTGC,0.452 ± 0.05
19,AATTCTTA,0.0618 ± 0.12
20,AAAGGCCG,0.275 ± 0.088
21,AGTATAGC,-0.0321 ± 0.19
22,ACACCGAT,-0.183 ± 0.16
23,GTTAGAAC,-0.0507 ± 0.042
24,AACTGGCG,-0.0858 ± 0.061
25,ATTACAGA,0.0555 ± 0.062

row,Sequence,PBM 8-mer E-score
1,CCGTGTTC,0.00613 ± 0.046
2,ACGTGCAA,0.251 ± 0.095
3,ACCCCGAG,-0.142 ± 0.045
4,ATGGTCGG,0.12 ± 0.014
5,ATTTTCAC,-0.00186 ± 0.074
6,GCAATAAC,0.138 ± 0.014
7,AGCATTCC,-0.123 ± 0.17
8,ACTAACAA,0.236 ± 0.048
9,GCTCGTTA,0.0811 ± 0.07
10,CATGTGAG,0.216 ± 0.059
11,CCTCCGAA,-0.0791 ± 0.039
12,CTGGACTC,-0.0856 ± 0.022
13,CACGGGAG,0.00455 ± 0.05
14,GAAGGTGC,-0.0729 ± 0.043
15,AAAAACCC,-0.0325 ± 0.027
16,ACATAAGA,0.174 ± 0.014
17,ATCCCGCG,-0.0553 ± 0.1
18,AATATTGG,0.101 ± 0.094
19,GTGTGTTA,0.268 ± 0.0066
20,CACGTGTC,0.448 ± 0.053
21,GCATTGCA,0.14 ± 0.028
22,AACGTAAG,-0.0553 ± 0.13
23,AGGTCCGC,-0.129 ± 0.034
24,CCATAGTA,0.0366 ± 0.064
25,ACGGTGAT,0.0166 ± 0.12

row,Sequence,PBM 8-mer E-score
1,AGCACGTC,-0.139 ± 0.096
2,ATATATGA,0.218 ± 0.069
3,GAAGACGA,-0.0988 ± 0.065
4,AGGTGACG,-0.141 ± 0.091
5,AACATAAT,0.31 ± 0.035
6,CGTGTGTA,0.28 ± 0.017
7,CGACAGCG,-0.213 ± 0.1
8,ACCAATTC,-0.0667 ± 0.11
9,AATAAATT,0.213 ± 0.037
10,ACGCACAT,0.277 ± 0.039
11,GATAAAGA,0.195 ± 0.048
12,ATATAATA,0.302 ± 0.0079
13,ATACAAGA,0.0614 ± 0.015
14,TACTTCTA,0.272 ± 0.091
15,CTTGAAAA,0.117 ± 0.035
16,CCTTTCCA,0.0937 ± 0.037
17,CCTAGACA,-0.0468 ± 0.14
18,CTGTATTA,0.129 ± 0.013
19,AAAAATCT,0.0641 ± 0.091
20,ACGCGGGG,0.0227 ± 0.021
21,AATAATAA,0.277 ± 0.011
22,GATTAATA,0.314 ± 0.062
23,AGTATAAC,0.097 ± 0.009
24,ACGTTCCT,0.0666 ± 0.011
25,GACGGATA,-0.139 ± 0.049

row,Sequence,PBM 8-mer E-score
1,GGGGCGAC,-0.0761 ± 0.044
2,GCCCACAC,0.0523 ± 0.0056
3,AGTTATAA,0.181 ± 0.096
4,GAAAACGA,0.0327 ± 0.09
5,AATATACA,0.293 ± 0.01
6,AAGTCACG,0.0988 ± 0.052
7,ACTACACG,0.149 ± 0.0089
8,CCCGAGGA,-0.233 ± 0.074
9,CGGCGCGC,0.00798 ± 0.069
10,GTGAGTGA,-0.073 ± 0.17
11,GAAGAGGC,-0.108 ± 0.083
12,ACATGTGC,0.265 ± 0.089
13,TATAAACA,0.234 ± 0.022
14,AAAAGCAC,0.162 ± 0.061
15,ATTCATTA,0.177 ± 0.078
16,ATCTCCGG,-0.11 ± 0.16
17,GACGGGGA,-0.043 ± 0.026
18,CCTCGCTC,-0.0787 ± 0.12
19,ATCTACTA,0.2783 ± 0.0027
20,CACGTTAG,0.0823 ± 0.07
21,CACATGTA,0.347 ± 0.045
22,GTGTTCTA,0.169 ± 0.024
23,ACATGCTC,0.237 ± 0.091
24,CCGGTGAC,-0.252 ± 0.12
25,AATGTGAA,0.211 ± 0.056

row,Sequence,PBM 8-mer E-score
1,GTTAATCA,0.204 ± 0.072
2,CTCAGGAG,-0.162 ± 0.071
3,GGTAAGAA,0.0527 ± 0.1
4,ATCAAAAA,0.284 ± 0.035
5,ACACATGT,0.346 ± 0.023
6,CCCGAGCA,0.00085 ± 0.0024
7,ATAGCTGG,-0.243 ± 0.062
8,CATAAATA,0.318 ± 0.035
9,ATCAACAA,0.101 ± 0.048
10,AAAACATA,0.165 ± 0.084
11,ACCAGCCC,-0.112 ± 0.14
12,CCTTACGC,0.0271 ± 0.0015
13,ATGCATGG,0.132 ± 0.097
14,GGGTACAA,0.0175 ± 0.13
15,AACGTTAG,0.091 ± 0.026
16,AGTACTAT,-0.0269 ± 0.035
17,CTATAGTA,0.109 ± 0.0064
18,ACGTGACC,0.302 ± 0.02
19,ACATGCTA,0.164 ± 0.071
20,CTACATAC,0.178 ± 0.042
21,AATAAAAC,0.271 ± 0.01
22,TGTTAAAA,0.154 ± 0.061
23,CAGAGCTA,-0.25 ± 0.013
24,ATAGCAAG,0.248 ± 0.0032
25,CTGGAAGA,0.0596 ± 0.037

row,Sequence,PBM 8-mer E-score
1,GGAGAGCC,-0.211 ± 0.032
2,CCAATTTA,0.131 ± 0.034
3,AGAATGTA,0.159 ± 0.034
4,GACATGGC,0.0454 ± 0.031
5,GTAATATA,0.267 ± 0.012
6,GTATAAAA,0.288 ± 0.072
7,ATACAAAC,0.225 ± 0.037
8,ATTTATTA,0.132 ± 0.06
9,AATAGGGA,0.142 ± 0.022
10,CTGAGCAG,-0.139 ± 0.067
11,AACCAGTT,0.0717 ± 0.038
12,AAACCCCG,0.193 ± 0.062
13,ATAAACTC,0.117 ± 0.039
14,CTTCCCTC,0.0647 ± 0.025
15,GACACCAA,-0.0812 ± 0.037
16,CGGCGTCC,-0.114 ± 0.047
17,CGGCGACC,-0.159 ± 0.097
18,ACACGTCA,0.246 ± 0.006
19,CGAGATCC,-0.163 ± 0.13
20,ATCCTCAA,-0.0775 ± 0.063
21,ATGTAAAA,0.221 ± 0.049
22,CACATGGA,0.238 ± 0.15
23,CAATCTTC,-0.0387 ± 0.0054
24,ATCGCGGG,-0.145 ± 0.056
